# Measured values from PubChem BioAssay (EPA / NIEHS).
# Activity calls are given as the source filed them. Rule for the calls: active = hit-call score of the fitted dose curve at least 0.9, where 1 is the maximum; inactive = score below 0.9.
# Assay: ATG_M_19_CIS: Attagene CIS-FACTORIAL HepG2 Assay for M19 Transcription Factor (Internal Marker) (AID 2282939)
# Details: HepG2 Attagene CIS-FACTORIAL M19 internal marker reporter; actives raise or lower the signal
# Outline: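 Background-control endpoint from a multiplexed HepG2 reporter panel. Cells carrying cis-regulated reporter constructs are treated 24 h, then reporter transcripts are amplified, fluorescently labelled and sized by capillary electrophoresis. DMSO defines baseline.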
row,SMILES,outcome
1,Cc1c([N+](=O)[O-])c(C)c([N+](=O)[O-])c(C(C)(C)C)c1[N+](=O)[O-],inactive
2,CCCSP(=S)(OCC)Oc1ccc(SC)cc1 (stereo unspecified),inactive
3,C#C[C@]1(O)CC[C@H]2[C@@H]3CCC4=CC(=O)CC[C@]4(C)[C@H]3CC[C@@]21C,inactive
4,O=NN1CCCCCCC1,inactive
5,BrCCCCBr,inactive
6,CC(C)CP(=S)(S)CC(C)C,inactive
7,O=c1[nH]c(=O)n(Cl)c(=O)n1Cl,inactive
8,CC(C)=CC1C(C(=O)OCc2cccc(Oc3ccccc3)c2)C1(C)C (stereo unspecified),inactive
9,CCOP(=S)(OCC)Oc1ccc(Cl)cc1Cl,inactive
10,CCN(CC)C(=O)C(Cl)=C(C)OP(=O)(OC)OC,inactive
11,CC(C)(C1CCC(O)CC1)C1CCC(O)CC1 (stereo unspecified),inactive

# Assay: ATG_ERE_CIS: Attagene CIS-FACTORIAL HepG2 Assay for Estrogen Response Element (ERE) (AID 2282940)
# Details: HepG2 ERE cis-reporter, Attagene RNA transcript; actives raise or lower the signal
# Outline: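 Cells used were human hepatoma HepG2, transfected with multiple reporter transcription units under cis-regulatory promoters. Reporter mRNA, read 24 h post-dosing via fluorescent RT-PCR products on capillary electrophoresis, was fitted bidirectionally relative to DMSO.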
SMILES,AC50,outcome
CCCSP(=S)(OCC)Oc1ccc(Cl)cc1Cl (stereo unspecified),10.3 µM (active),
O=[N+]([O-])c1cccc2ccccc12,,inactive
CNC(=O)CSP(=O)(OC)OC,,inactive
N#Cc1ccccc1N,,inactive
Cc1ccc2nc3sc(=O)sc3nc2c1,,inactive
O=C(NC(=O)c1c(F)cccc1F)Nc1cc(Cl)c(F)c(Cl)c1F,,inactive
CCN(CCO)CCO,,inactive
C1CN2CCN1CC2,,inactive
C=CC(=O)NC(C)(C)CC(C)=O,,inactive
OC(c1ccc(Cl)cc1)(c1ccc(Cl)cc1)c1cccnc1,,inactive
C=CCOC(F)(C(F)(F)F)C(F)(F)F,,inactive
Cc1cc(Cl)ccc1OC(C)C(=O)O (stereo unspecified),,inactive
O=[N+]([O-])c1cc([As](=O)(O)O)ccc1O,,inactive
CCCSP(=S)(OCC)Oc1ccc(SC)cc1 (stereo unspecified),7.28 µM (active),
O=NN1CCCCCCC1,,inactive
BrCCCCBr,,inactive
CC(C)=CC1C(C(=O)OCc2cccc(Oc3ccccc3)c2)C1(C)C (stereo unspecified),100 µM (active),
CCOP(=S)(OCC)Oc1ccc(Cl)cc1Cl,10.1 µM (active),
CCN(CC)C(=O)C(Cl)=C(C)OP(=O)(OC)OC,,inactive
CC(C)(C1CCC(O)CC1)C1CCC(O)CC1 (stereo unspecified),20.4 µM (active),
